Records with an inconclusive call do not appear. Calls of active or inactive are those of the source. Calls come from the whole dose curve; as a rule, active = well fitted curve in the direction sought with a large enough effect; inconclusive = small, poorly fitted or top-dose-only effect, or another doubt; inactive = no such curve, though single readings can be large; an effect the other way counts as inactive or inconclusive.
How the values were obtained:
[1] = S16 Schwann cell viability assay (CellTiter-Glo assay) (AID 624031);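 note: cellular ATP luminescence as a viability measure; nearly all actives have a fitted effect of over 70% in size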
How it was run: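 Native S16 Schwann cells (rat), serum-containing medium, overnight attachment then 24 h drug exposure at 37 °C/5% CO2. CellTiter-Glo ATP signal; normalized to cell-free and vehicle wells.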

[2] = system: 3D7; test: qHTS profiling for inhibitors of Plasmodium falciparum proliferation (AID 504749); note: nearly all actives have a fitted effect of over 60% in size; conditions: P. falciparum in erythrocytes, SYBR Green DNA, 72 h; series mostly up to 12.8 µM
How it was run: (§1)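 Parasite proliferation within erythrocytes, 72 h exposure. Endpoint: SYBR Green I fluorescence after overnight lysis at room temperature. Controls: 0.29 uM artemisinin, DMSO.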

[3] = system: 7G8; test: as above; conditions: P. falciparum in erythrocytes, SYBR Green DNA, 72 h; series mostly up to 12.8 µM
How it was run: as §1

[4] = system: AA1029; test: as above; conditions: P. falciparum in erythrocytes, SYBR Green DNA, 72 h; series mostly up to 12.8 µM
How it was run: as §1

[5] = system: ATS189; test: as above; conditions: P. falciparum in erythrocytes, SYBR Green DNA, 72 h; series mostly up to 12.8 µM
How it was run: as §1

[6] = system: CP191; test: as above; conditions: P. falciparum in erythrocytes, SYBR Green DNA, 72 h; series mostly up to 12.8 µM
How it was run: as §1

[7] = system: CP194; test: as above; conditions: P. falciparum in erythrocytes, SYBR Green DNA, 72 h; series mostly up to 12.8 µM
How it was run: as §1

[8] = system: CP203; test: as above; conditions: P. falciparum in erythrocytes, SYBR Green DNA, 72 h; series mostly up to 12.8 µM
How it was run: as §1

[9] = system: CP215; test: as above; conditions: P. falciparum in erythrocytes, SYBR Green DNA, 72 h; series mostly up to 28.7 µM
How it was run: as §1

[10] = system: CP237; test: as above; conditions: P. falciparum in erythrocytes, SYBR Green DNA, 72 h; series mostly up to 12.8 µM
How it was run: as §1

[11] = system: CP247; test: as above; conditions: P. falciparum in erythrocytes, SYBR Green DNA, 72 h; series mostly up to 12.8 µM
How it was run: as §1

[12] = system: CP268; test: as above; conditions: P. falciparum in erythrocytes, SYBR Green DNA, 72 h; series mostly up to 12.8 µM
How it was run: as §1

[13] = system: CP286; test: as above; conditions: P. falciparum in erythrocytes, SYBR Green DNA, 72 h; series mostly up to 12.8 µM
How it was run: as §1

[14] = system: DIV30; test: as above; conditions: P. falciparum in erythrocytes, SYBR Green DNA, 72 h; series mostly up to 12.8 µM
How it was run: as §1

[15] = system: ICS; test: as above; conditions: P. falciparum in erythrocytes, SYBR Green DNA, 72 h; series mostly up to 12.8 µM
How it was run: as §1

[16] = system: P94_40; test: as above; conditions: P. falciparum in erythrocytes, SYBR Green DNA, 72 h; series mostly up to 12.8 µM
How it was run: as §1

[17] = system: PAD; test: as above; conditions: P. falciparum in erythrocytes, SYBR Green DNA, 72 h; series mostly up to 12.8 µM
How it was run: as §1

[18] = system: PC26; test: as above; conditions: P. falciparum in erythrocytes, SYBR Green DNA, 72 h; series mostly up to 12.8 µM
How it was run: as §1

[19] = system: TAB109; test: as above; conditions: P. falciparum in erythrocytes, SYBR Green DNA, 72 h; series mostly up to 12.8 µM
How it was run: as §1

[20] = system: TAB165; test: as above; conditions: P. falciparum in erythrocytes, SYBR Green DNA, 72 h; series mostly up to 12.8 µM
How it was run: as §1

Measured: Potency

COCCc1ccc(OC[C@H](O)CNC(C)C)cc1
inactive: all assays above

NS(=O)(=O)c1cc([C@@]2(O)NC(=O)c3ccccc32)ccc1Cl
inactive: all assays above

CN[C@@H]1[C@H](O[C@@H]2O[C@H](CO)[C@@H](N)[C@H](O)[C@@H]2O)O[C@H]2C[C@@H](N)[C@@H](O[C@H]3[C@@H](O)[C@H](O)[C@H](N)C[C@@H]3N)O[C@H]2[C@H]1O
inactive: all assays above

CN(C)[C@H]1C(=O)C(C(=O)NCN2CCCC2)=C(O)[C@]2(O)C(=O)C3=C(O)c4c(O)cccc4[C@@](C)(O)[C@H]3C[C@@H]12
inactive: all assays above

C/C=C\C(=O)N(CC)c1ccccc1C
inactive: all assays above

From PubChem BioAssay (NCATS)
